This is a sample that favours compounds with a hit; in the whole collection about 2.4% have one here.
Pol iota inh: qHTS for Inhibitors of Polymerase Iota. DNA polymerase iota (Homo sapiens), Q9UNA4. Pol iota fluorescent replication assay, 10 min. Potency, µM (top dose mostly 115 µM), usual class: inhibitors. 390,000 tested, 1% active. AID 588590, 2011
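Pol iota at 10 nM preincubated 15 min with compounds at room temperature; reaction started with fluorescent substrate, 50 nM final. Fluorescence read kinetically at 0 and 10 min; buffer-only wells as negative control.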
POLH inh: qHTS for Inhibitors of Polymerase Eta | 390,000 tested, 1.2% active | AID 588591, 2011 | recombinant Pol eta, fluorescent DNA replication assay | Potency, µM (titrated, usually from 114 µM), hits mostly inhibitors
Target sequence (Q9Y253 whole entry, looked up): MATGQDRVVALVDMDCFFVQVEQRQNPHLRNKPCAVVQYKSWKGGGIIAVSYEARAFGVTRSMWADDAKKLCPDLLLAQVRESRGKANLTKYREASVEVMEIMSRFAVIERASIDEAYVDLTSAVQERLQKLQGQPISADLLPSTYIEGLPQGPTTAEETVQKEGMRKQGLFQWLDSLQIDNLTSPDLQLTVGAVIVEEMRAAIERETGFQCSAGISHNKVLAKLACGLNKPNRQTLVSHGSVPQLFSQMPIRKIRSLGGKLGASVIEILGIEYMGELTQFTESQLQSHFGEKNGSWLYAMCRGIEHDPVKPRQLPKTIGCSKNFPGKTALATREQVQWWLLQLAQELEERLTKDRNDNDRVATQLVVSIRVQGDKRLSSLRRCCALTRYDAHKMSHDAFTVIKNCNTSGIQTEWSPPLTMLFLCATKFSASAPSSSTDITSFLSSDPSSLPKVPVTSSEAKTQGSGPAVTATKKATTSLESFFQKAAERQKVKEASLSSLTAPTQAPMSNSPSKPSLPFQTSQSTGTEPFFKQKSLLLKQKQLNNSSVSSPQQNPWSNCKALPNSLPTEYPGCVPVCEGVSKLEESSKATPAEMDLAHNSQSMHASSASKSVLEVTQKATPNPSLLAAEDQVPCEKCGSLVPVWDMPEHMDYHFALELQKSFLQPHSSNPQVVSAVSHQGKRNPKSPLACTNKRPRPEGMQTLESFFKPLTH
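Pol eta (10 nM) was preincubated with compounds for 15 min at room temperature, after which fluorescent replication substrate (50 nM final) was added to start the reaction. Fluorescence was read kinetically at 0 and 10 min.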
Pol beta inh: qHTS Assay for Inhibitors of DNA Polymerase Beta; Pol beta primer extension/strand displacement, fluorescence kinetic; Potency, µM (highest dose often 114 µM), most hits filed as inhibitors; 340,000 tested, 1.3% active; AID 485314, 2010
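10 nM enzyme + cpd, 15 min RT; start with substrate 50 nM final; read 0 min and after 10 min RT. Corrected, normalized data; 4-parameter Hill curve fit.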
WRN helicase inh: qHTS for Inhibitors of WRN Helicase | AID 651768, 2012 | Bifunctional 3'-5' exonuclease/ATP-dependent helicase WRN (Homo sapiens), Q14191 | WRN helicase unwinding, fluorescent forked duplex, kinetic | 360,000 tested, 0.46% active | Potency, µM (doses to about 114 µM), actives largely listed as inhibitors; further: nearly all actives have a fitted effect of over 55% in size
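Kinetic fluorescence helicase assay: unwinding of a quenched forked DNA duplex (100 nM final) with 2 mM ATP final raises red fluorescence (525/598 nm). Compounds sat 15 min at room temperature with 20 nM WRN beforehand.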
FEN1 inh: qHTS Assay for the Inhibitors of Human Flap endonuclease 1 (FEN1); P39748; AID 588795, 2011; 390,000 tested, 0.35% active; Recombinant FEN1 flap cleavage, fluorescence, 15 min; Potency, µM (highest dose often 114 µM), actives largely listed as inhibitors; further: nearly all actives have a fitted effect of over 65% in size
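FEN1 at 10 nM, compound pretreatment for 15 min (room temperature), 50 nM final substrate to initiate; endpoint reads at 0 and 15 min; DMSO-only plates used as vehicle background.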
Pol kappa inh: qHTS for Inhibitors of Polymerase Kappa; purified Pol kappa, fluorescent DNA synthesis assay, 10 min; AID 588579, 2011; Potency, µM (series often up to 107 µM), usual class: inhibitors; 400,000 tested, 0.53% active
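Readout: fluorescence, taken kinetically at 0 and 10 min. Conditions: 10 nM Pol kappa, 15 min RT compound preincubation, 50 nM substrate final. Controls: enzyme-free buffer wells.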
Large screens that a line does not name were inactive; ! = not confirmed by another sample. The call rests on the fitted dose curve; in most records, active means well fitted curve in the direction sought with a large enough effect; inconclusive means small, poorly fitted or top-dose-only effect, or another doubt; inactive means no such curve, though single readings can be large; an effect the other way counts as inactive or inconclusive.

O=C1CCCC2=C1C(c1cccs1)Nc1ccc3ncccc3c12 (stereo unspecified)	Pol beta inh inconclusive
O=c1c(CO)cc(CO)cc(CO)c1O	Pol iota inh inconclusive
Cc1ccn2c(=O)nc(SCC(=O)Nc3cccc4ccccc34)nc2c1	Pol iota inh inconclusive, POLH inh 79µM (no result: Pol beta inh)
CC(C)(C)C(=O)NCCc1nc2ccccc2n1CCCCOc1ccccc1	Pol iota inh inconclusive (no result: WRN helicase inh)
CC(=O)Nc1ccc(NC(=O)CCc2ccc(C)o2)cc1	none
O=C(CCS(=O)(=O)c1ccccc1)Nc1nnc(C(F)(F)F)s1	Pol beta inh 50µM
Cc1ccc(-c2ccc(/C=N/NC(=S)Nc3ccccc3)o2)cc1[N+](=O)[O-]	none
O=C(Cc1ccccc1)Nc1ccc2oc(-c3ccncc3)nc2c1	Pol iota inh inconclusive, POLH inh inconclusive, Pol beta inh 22µM
CCc1ccc(N=C2NC(=O)/C(=C/c3ccc(OCC(=O)O)c(OC)c3)S2)cc1	Pol iota inh inconclusive, Pol beta inh 20µM, WRN helicase inh inconclusive, FEN1 inh inconclusive
COC(=O)c1cc(-c2ccc(C)cc2)c2c(=O)n(C)c(=O)n(C)c2n1	none (no result: POLH inh, WRN helicase inh)
Cc1ccc(C)c(SCC(=O)NCc2ccco2)c1	Pol beta inh inconclusive
CCN(CC(=O)NC(C)(C)C)Cc1cc(=O)n2c(-c3ccccc3)csc2n1	Pol iota inh 45µM, POLH inh inconclusive, Pol beta inh inconclusive
COc1cc(N=Nc2c(O)c3ccccc3[nH]c2=O)c(OC)cc1N=Nc1ccccc1	Pol beta inh inconclusive
CCc1cc(-c2n[nH]c(C)c2-c2ccccc2Cl)c(O)cc1OC	Pol iota inh 89µM
O=C(COC(=O)c1ccc(NS(=O)(=O)c2cccs2)cc1)NCc1ccco1	Pol iota inh 8.9µM, POLH inh 4µM, Pol beta inh inconclusive, WRN helicase inh 45µM, FEN1 inh 45µM, Pol kappa inh 32µM
COc1ccc2ccccc2c1C(=O)/C=C\c1ccoc1	Pol iota inh inconclusive, POLH inh inconclusive, Pol beta inh 44.7µM
Cc1ccc(-c2nc(NC(=O)CSc3cc(C)c4ccccc4n3)ns2)cc1	POLH inh inconclusive, Pol beta inh 8.91µM, FEN1 inh inconclusive
CCNC(=S)N/N=C1\C(=O)c2cccc3cccc1c23	none
Cc1ccc(NC(=O)CSc2nnc(-c3ccccc3)n2C)cc1	none (no result: POLH inh, Pol beta inh, WRN helicase inh)
O=C(C#Cc1ccccc1)c1ccc([N+](=O)[O-])cc1	WRN helicase inh 32µM
COc1ccc(Cc2nnc(Nc3ccccc3)s2)cc1Br	Pol iota inh inconclusive, POLH inh inconclusive, Pol beta inh 56µM, WRN helicase inh 56µM, FEN1 inh inconclusive
CNC[C@H](O)c1ccc(O)c(O)c1	Pol iota inh inconclusive, Pol kappa inh 7.1µM! (no result: WRN helicase inh, FEN1 inh)
CCOc1ccc2nc(SCC(=O)Nc3ccc(S(=O)(=O)N4CCCC4)cc3)c(C)cc2c1	Pol iota inh inconclusive, FEN1 inh 39.8µM
COc1cc(OC)c(/C=C/c2cc3ccccc3c[n+]2C)c(OC)c1	Pol iota inh inconclusive, FEN1 inh inconclusive (no result: POLH inh, Pol beta inh, WRN helicase inh)
CCOc1ccccc1CNC(=O)CN1C(=O)CCc2cc(S(=O)(=O)N3CCCCC3)ccc21	none (no result: WRN helicase inh)
CCC1=NN2C(=N)/C(=C\c3cccn3-c3ccc(Cl)cc3)C(=O)N=C2S1	Pol iota inh inconclusive, POLH inh inconclusive, Pol beta inh 28.2µM
Cc1cc(=O)n(C2CCS(=O)(=O)C2)[nH]1 (stereo unspecified)	Pol iota inh 4.47µM
C=C(C)CC(C)(C)C	none (no result: Pol iota inh, POLH inh, Pol beta inh, WRN helicase inh, FEN1 inh)
COc1ccc(Cn2c(SCc3ccc(C(=O)NCc4ccc(C)cc4)cc3)nc3cccnc32)cc1	Pol iota inh 79µM, FEN1 inh inconclusive (no result: WRN helicase inh)
NC(=O)C1CC2(NC(=O)NC2=O)c2cc(F)ccc2O1 (stereo unspecified)	none (no result: Pol iota inh, POLH inh, Pol beta inh, WRN helicase inh, FEN1 inh)
CNC[C@H](O)c1cccc(O)c1	none (no result: WRN helicase inh)
CCCCN(CC)c1nc(C)nc2c1c(C)c(C)n2-c1c(C)cc(C)cc1C	none (no result: Pol iota inh, POLH inh, Pol beta inh, WRN helicase inh, FEN1 inh)
Cc1ccc(S(=O)(=O)/N=C2\C=C(Nc3cccc(C(=O)O)c3)C(=O)c3ccccc32)c(C)c1	Pol iota inh 5µM, POLH inh 22µM, Pol beta inh inconclusive, WRN helicase inh inconclusive, FEN1 inh 71µM
Cc1ccccc1-c1ccc2ncnc(NCc3cccs3)c2c1	Pol kappa inh 22µM (no result: Pol iota inh, POLH inh, Pol beta inh, WRN helicase inh, FEN1 inh)
Cc1oc(C(=O)O)cc1COc1ccc2c(C)cc(=O)oc2c1	POLH inh 22µM, Pol beta inh inconclusive
Cn1nnnc1SCCNCc1ccccc1OCc1ccccc1	Pol beta inh 28µM
Cc1n[nH]c(C)c1Sc1ccccc1N=Cc1cc(Cl)cc([N+](=O)[O-])c1O	Pol iota inh 25µM, Pol beta inh inconclusive, WRN helicase inh 50µM, FEN1 inh 79µM, Pol kappa inh inconclusive
COc1cccc(NC(=O)Cn2c(=O)n(-c3ccc(C)cc3)c(=O)c3ccccc32)c1	none (no result: WRN helicase inh)
Cc1sc2nc(CN3CCCCC3)nc(Nc3ccc4c(c3)OCCO4)c2c1C	Pol beta inh 79µM
Nc1c(N=Nc2ccc([N+](=O)[O-])cc2)c(S(=O)(=O)O)cc2cc(S(=O)(=O)O)c(/C=C/c3ccccc3)c(O)c12	Pol iota inh 25.1µM, FEN1 inh 11.2µM, Pol kappa inh 31.6µM (no result: POLH inh, Pol beta inh, WRN helicase inh)
COC(=O)c1c(NC(=O)COC(=O)c2ccc(C)s2)sc2c1CCCCC2	none
COc1ccc(C(=O)Oc2ccc(C(c3c(C)[nH][nH]c3=O)c3c(C)[nH][nH]c3=O)cc2OC)cc1	Pol iota inh inconclusive (no result: WRN helicase inh)
COc1ccccc1OCC(=O)Nc1nnc(-c2ccco2)s1	Pol iota inh inconclusive, POLH inh inconclusive, Pol beta inh 35µM
COc1ccc(NC(=O)COC(=O)CC2Sc3ccccc3NC2=O)cc1 (stereo unspecified)	none (no result: Pol beta inh)
O=C(O)c1ccccc1NC(c1ccccc1)c1ccc2cccnc2c1O (stereo unspecified)	POLH inh inconclusive, WRN helicase inh 14µM (no result: Pol beta inh)
COc1ccc(N2Cc3cccc(C(=O)N4CCOCC4)c3C2=O)cc1	none
CCn1c(=O)c2cc(C(=O)NC3CCCCCC3)sc2c2ccccc21	none (no result: WRN helicase inh)
CC(C)[C@H](NC(=O)OCc1ccccc1)C(=O)OCC(=O)NCc1ccco1	Pol iota inh 16µM, POLH inh 50µM (no result: Pol beta inh)
COc1cccc(NC(=O)COC(=O)c2ccc(S(=O)(=O)NCc3ccco3)cc2)c1	Pol iota inh inconclusive, POLH inh 8.9µM, Pol beta inh inconclusive, Pol kappa inh inconclusive

Compound activity (PubChem BioAssay)
